Data: PubChem BioAssay AID624331 (National Center for Advancing Translational Sciences (NCATS), 2012)
Inconclusive results are not listed. Entries that show only a call come without a potency. Active and inactive are the calls of the source. Calls follow the shape of the dose curve; as a rule, active = well fitted activation curve with a large enough effect; inconclusive = small, poorly fitted or top-dose-only effect; inactive = no such curve, though single readings can be large or run the other way.

Assay: qHTS assay for re-activators of p53 using a Luc reporter: Hit Validation with no p53 Expressed
Details: p53-null cells, luciferase reporter counter-screen; series mostly up to 46.1 µM
Method in brief: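 Counter-screen of primary hits in a cell line not transfected with p53, in Opti-MEM with 10% FBS; compounds at several concentrations (10 mM stock, 1:5; top 46.1 µM in well), 24 h at 37 deg C, 5% CO2. Luminescence read after 10 min with Amplite reagent.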
Potency is read from the fitted curve at half-maximal effect.

O=C(COC(=O)C12CC3CC(CC(O)(C3)C1)C2)Nc1ccc(Br)cc1F
Potency: inactive

Cc1cc(C(=O)COC(=O)c2ccc(O)cc2)c(C)n1CC(F)(F)F
Potency: 20.6 µM (active)

COCc1[nH]nc2c1C(c1cccc(OC)c1)C(C#N)=C(N)O2 (stereo not given)
Potency: inactive

O=C(c1cccc(S(=O)(=O)NCc2ccc3c(c2)OCO3)c1)N1CCCC1
Potency: inactive

Cc1cccnc1NC(=O)c1ccc([N+](=O)[O-])o1
Potency: inactive

COc1cccc(NC(=O)c2ocnc2C)c1
Potency: inactive

CCCCCCC1CC(/C(C)=N\NC(N)=O)OC1=O (stereo not given)
Potency: inactive

Cc1ccc(NC(CC(=O)c2ccccc2)c2ccc(F)cc2)cc1 (stereo not given)
Potency: inactive

CCc1ccc(NC(=O)c2cnn3ccccc23)cc1
Potency: inactive

CCN(CC)c1ccc(CNc2ccc(Br)cn2)cc1
Potency: inactive

Cc1cc(/C=N/Nc2ncnc(N)c2[N+](=O)[O-])c(C)n1-c1ccccc1
Potency: inactive

CCC(=O)Nc1cccc(NC(=S)NC(=O)c2ccc(Cl)cc2)c1
Potency: inactive

Cc1nc(NC(=O)C2CC3CCCC(C2)C3=O)sc1C (stereo not given)
Potency: inactive

Cc1ccccc1S(=O)(=O)Nc1nc2ccccc2nc1N1CCc2ccccc2C1
Potency: inactive

CCOc1ccc(OCCSc2nc3ccccc3n2CC(=O)O)cc1
Potency: inactive

Cc1ccc(NC(=O)/C(Cl)=C/c2ccccc2)cc1C
Potency: inactive

Cc1ccc(NC(=O)/C=C/c2ccco2)nc1
Potency: inactive

Nc1ccc(-c2cnc(-c3ccc(N)cc3)nc2)cc1
Potency: inactive

COc1cc(NC(=O)CN2C(=O)COc3ccc(S(=O)(=O)N4CCCC4)cc32)cc(OC)c1
Potency: inactive

C/C(=N\NC(=O)c1ccccc1)c1ccc(NC(=O)c2cccs2)cc1
Potency: inactive

C=CCn1c(SC(F)F)nc2scc(-c3ccco3)c2c1=O
Potency: inactive

Nc1c(C(=O)CSc2ccccn2)c(=O)[nH]c(=O)n1C1CC1
Potency: inactive

O=[N+]([O-])c1ccc(Cl)cc1Sc1nc2ccccc2o1
Potency: inactive

C/C(=N\NS(=O)(=O)c1ccc(Cl)cc1)c1ccc(NC(=O)c2ccco2)cc1
Potency: inactive

Cc1cc(C(=O)Cn2nnc3ccccc3c2=O)c(C)n1Cc1cccs1
Potency: inactive

C/C(=N\NC(=O)c1cccs1)C(C)(C)C
Potency: inactive

Cc1cc(NC(=O)c2ccc3c(c2)OCCO3)no1
Potency: inactive

COc1ccccc1N=Nc1[nH]c2ccc(C)cc2c1O
Potency: inactive

COc1ccc(CCNC2CCC(c3ccccc3)CC2)cc1 (stereo not given)
Potency: inactive

N#C/C(=C/c1ccccc1[N+](=O)[O-])c1nc(C2CC2)cs1
Potency: inactive

c1ccc(-c2ccc(-c3ccccn3)nn2)nc1
Potency: inactive

CN1CC(C(=O)Nc2ccc(F)c(Cl)c2)CC1=O (stereo not given)
Potency: inactive

CC(C)CC(NC(=O)C1CCC(=O)N1)C(=O)NC(CC(C)C)C(=O)N1CCCC1C(N)=O (stereo not given)
Potency: inactive

OCCNc1nc(NCc2ccccc2)c2ccccc2n1
Potency: inactive

O=C(NNC(=O)c1cc(-c2ccccc2)nn1-c1ccccc1)c1ccccc1
Potency: inactive

CCOC(=O)c1c(C)nc(-c2ccccc2)nc1NC(=O)CC
Potency: inactive

C=CCn1c(C)cc(C(=O)CSc2nc3ccccc3o2)c1C
Potency: inactive

c1ccc2cc3c(NCCN4CCOCC4)ccnc3cc2c1
Potency: inactive

Cc1ccc(-c2nnc(SCC(=O)Nc3ccccc3F)o2)cc1
Potency: inactive

c1ccc(-n2ncc3c(N4CCCCC4)ncnc32)cc1
Potency: inactive

CNc1ccc(/C=C/C(=O)c2ccc(C)cc2)cc1[N+](=O)[O-]
Potency: inactive

N#CCc1nc(CSc2nc3ccccc3s2)cs1
Potency: inactive

O=S(=O)(CCOc1ccccc1)c1nc2ccccc2[nH]1
Potency: inactive

Cc1ccc(C)c(C(=O)COC(=O)c2n[nH]c3ccccc23)c1
Potency: inactive

O=C(Nc1ccccc1N1CCCCC1)c1ccc([N+](=O)[O-])o1
Potency: inactive

O=C(c1cccs1)c1coc2ccc(O)cc12
Potency: inactive

O=C(CN1C(=O)NC2(CCCc3ccccc32)C1=O)c1ccc(F)cc1 (stereo not given)
Potency: inactive

CC(C)CCn1cnc2c(cnn2-c2ccc(F)cc2)c1=O
Potency: inactive

COc1cc(C(=O)N/N=C(\c2ccccc2)c2ccccn2)cc(OC)c1OC
Potency: inactive

Cc1cccc(N2CCN(S(=O)(=O)c3ccc4c(c3)CCC(=O)N4)CC2C)c1 (stereo not given)
Potency: inactive

O=C(CNC(=O)c1cccc(F)c1)N/N=C/c1cc(Br)ccc1OC(=O)/C=C/c1ccco1
Potency: inactive

Cc1ccc(OCCCNCCO)c(Br)c1
Potency: inactive

Cc1noc(C)c1COc1ccc(C(=O)NCCOc2ccccc2)cc1
Potency: inactive

COCCn1c(C)cc(C(=O)CSc2nc3ccccc3s2)c1C
Potency: inactive

C/C(=N/NC(=S)Nc1ccccc1)c1ccc2c(c1)OCO2
Potency: inactive

CCCSc1ccc2nc(-c3ccccc3)cn2c1
Potency: inactive

N#C/C(Cn1c[n+](NC(=O)Nc2ccccc2)cn1)=N/O
Potency: inactive

CCN1CCN(CC(=O)Nc2nc3ccc(C)cc3s2)CC1
Potency: inactive

Fc1ccccc1/C=C/c1ccc2ccccc2n1
Potency: inactive

CCn1c(=O)c2ccccc2n(Cc2ccccc2C)c1=O
Potency: inactive

CN(C)C(=O)c1ccc2c(c1[N+](=O)[O-])C(=O)c1ccccc1C2=O
Potency: inactive

COc1ccc(-n2cnc3cc(C(=O)N4CCOCC4)ccc32)cc1
Potency: inactive

O=C(NC(=S)NC1CCCCC1)c1ccccc1[N+](=O)[O-]
Potency: inactive

CC(C)(C)NC(=O)C(c1ccc(Cl)cc1)N(CCO)C(=O)c1snc(C(N)=O)c1N (stereo not given)
Potency: inactive

COc1cc(C2NC(=S)NC(O)(C(F)(F)F)C2C(=O)c2cccs2)cc(OC)c1O (stereo not given)
Potency: inactive
